# From PubChem
# This is a sample that favours compounds with a hit; in the whole collection about 19% have one here.
# DT40 TDP1 no CPT = qHTS for Inhibitors of human tyrosyl-DNA phosphodiesterase 1 (TDP1): qHTS in cells in absence of CPT | DT40 Tdp1-/- hTDP1 cells, no CPT, ATP luminescence, 48 h | Potency, µM (series often up to 46.2 µM), inactives show top-dose activity change, negative = growth inhibition, actives largely listed as inhibitors | 15% of 420,000 active; further: potency means the concentration at half of the fitted maximal effect; nearly all actives have a fitted effect of over 55% in size
#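 Readout: luminescence from CellTiter-Glo after 30 min in the dark at RT. Cells: DT40 Tdp1-/- with stable hTDP1, 400/well. Exposure: compounds alone, ≥48 hr, 37 °C.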
# HT1080-NT tox = qHTS for induction of synthetic lethality in tumor cells producing 2HG: qHTS for the HT-1080-NT fibrosarcoma cell line; HT-1080-NT fibrosarcoma viability, CellTiter-Glo ATP luminescence, 48 h; Potency, µM (titrated, usually from 46.1 µM), for the others: at the top dose activity, negative = less viability, usual class: cytotoxic; 1.6% of 360,000 active;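 further: NT is the 2HG producing partner of a matched IDH1 knockdown line; potency means the concentration at half of the fitted maximal effect; 0% = DMSO-treated cells and -100% = media-only wells without cells; nearly all actives have a fitted effect of over 55% in size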
#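 A 48-hour cytotoxicity screen used HT-1080-NT cells plated 2 hours before compound delivery. ATP-based CellTiter-Glo luminescence measured viability, normalized to DMSO and no-cell controls.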
# IL-1B inflam inh = qHTS for Inhibitors of Inflammasome Signaling: IL-1-beta AlphaLISA Primary Screen; 4.7% of 360,000 active; THP-1 LPS/ATP IL-1B secretion, AlphaLISA, 16 h; active compounds read low; activity change, % at 57.5 µM; AID 743279, 2014; in the data active means activity change below about -50%; inconclusive means mostly about -30% to -49%
#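 Secreted IL-1B measured by AlphaLISA bead assay after 16 h compound exposure of THP-1 cells; compounds (final up to 57.5 uM) added 1 h before LPS (250 ng/mL) and ATP (1.25 mM) stimulation; lower signal means less secretion.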
# TDP1 cell CPT = qHTS for Inhibitors of human tyrosyl-DNA phosphodiesterase 1 (TDP1): qHTS in cells in presence of CPT | chicken DT40 Tdp1-/-;hTDP1 cells + 20 nM CPT, ATP luminescence, 48 h | Potency, µM (highest dose often 46.2 µM), inactives show at the top dose activity change, negative = growth inhibition, hits mostly inhibitors | 12% of 420,000 active; further: potency means the concentration at half of the fitted maximal effect; nearly all actives have a fitted effect of over 55% in size
#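 Chicken DT40 Tdp1-/- cells complemented with human TDP1, 400 cells/well, exposed to compounds plus 20 nM camptothecin for at least 48 h at 37 C; viability read as ATP content by CellTiter-Glo luminescence.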
# HT1080 IDH1KD tx = qHTS for induction of synthetic lethality in tumor cells producing 2HG: qHTS for the HT-1080-IDH1KD cell line. 2% of 360,000 active. HT-1080 IDH1 knockdown viability, ATP luminescence, 48 h. Potency, µM (titrated, usually from 46.1 µM), without a hit: at the highest dose activity, negative = toxicity, usual class: cytotoxic;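 further: potency means the concentration at half of the fitted maximal effect; 0% = DMSO wells and -100% = cell-free medium wells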
#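 Assay cells: HT-1080 with IDH1 knockdown, 750 per well, RPMI/5% FBS. Exposure: 48 h at 37 °C following 2 h pre-incubation. Read: CellTiter-Glo luminescence; fitted concentration-response, curve class assigned.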
# ELG1 repair inh = qHTS screen for small molecules that inhibit ELG1-dependent DNA repair in human embryonic kidney (HEK293T) cells expressing luciferase-tagged ELG1 | HEK293T ELG1-luciferase reporter, luminescence, 16 h; DNA damage induced by 5-fluorouridine | Potency, µM (highest dose often 46.1 µM), for the others: top-dose activity change, negative = inhibition, actives largely listed as inhibitors | 2.3% of 330,000 active; further: potency means the concentration at half of the fitted maximal effect; nearly all actives have a fitted effect of over 55% in size
#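 In this reporter screen, reduction of luminescence relative to DMSO vehicle indicated activity. Compounds and 5-fluorouridine were added together to 2,000 cells per well, incubated for 16 hr at 37 °C, then developed with ONE-Glo.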
# Starred values were filed as active, the others as inactive; ? = inconclusive; . = no result given; [ ] = remark or other dose. Unless noted, the call rests on the fitted dose curve; in most records, active means well fitted curve in the direction sought with a large enough effect; inconclusive means small, poorly fitted or top-dose-only effect, or another doubt; inactive means no such curve, though single readings can be large; an effect the other way counts as inactive or inconclusive. Unless noted, on the % scale 0 is the no-effect control and ±100 the full control effect.
SMILES,DT40 TDP1 no CPT,HT1080-NT tox,IL-1B inflam inh,TDP1 cell CPT,HT1080 IDH1KD tx,ELG1 repair inh
COc1ccc(CCC(=O)NCCS(=O)(=O)N2CCN(c3ccccc3)CC2)cc1,?,-2%,-6,?,-8%,-7%
CCc1ccc(NC(=O)COCc2cc(-c3ccc(F)cc3)on2)cc1,-10%,.,.,-12%,.,.
O=C(NCCCN1CCN(c2ccccc2F)CC1)Nc1ccc(F)cc1,?,-12%,-15,?,-10%,-2%
O=C(CCn1c(=O)[nH]c2ccccc2c1=O)N1CC=C(c2ccccc2)CC1,?,18%,3,-25%,10%,-20%
Cc1cccc(NC(=O)c2c(O)c3ccccc3n(C)c2=O)c1,15µM*,-8%,8,?,-8%,?
Cc1c(C(=O)Nc2ccc(F)cc2)oc2ccc(S(=O)(=O)N3CCCCCC3)cc12,18µM*,.,.,18µM*,.,.
COc1ccc(C(=O)c2sc(Nc3ccccc3F)nc2N)cc1,12µM*,13%,?,?,3%,?
O=c1c(CN2CCN(Cc3ccccc3F)C(CCO)C2)coc2ccccc12 (configuration not stated),-5%,-2%,22,2%,-2%,-10%
CN(C)CCCN(C(=O)c1cc(-c2cccs2)nc2ccccc12)c1nc2ccc(F)cc2s1,13µM*,8.2µM*,-59*,23µM*,21µM*,?
CC1=C(C/C=C(\C)CCC[C@H](C)CCC[C@H](C)CCCC(C)C)C(=O)c2ccccc2C1=O,?,1%,14,3%,3%,.
C[C@@H]1C(c2ccccc2)=NN(c2ccccc2)[C@H]1C(=O)N1CCOC1=O,?,-21%,-19,?,?,-1%
CN(c1ccccc1)c1ccc(/C=C/[N+](=O)[O-])cc1,21µM*,5.2µM*,-107*,23µM*,5.8µM*,?
O=C(Nc1cc2c(cc1Cl)-c1ccc([N+](=O)[O-])cc1C2=NO)C(F)(F)F,23µM*,8%,-65*,?,6%,.
Cc1cc(C)n(-c2ccc(C(=O)Nc3cccc(S(=O)(=O)N(C)C)c3)cc2)n1,1.6µM*,1%,0,1.8µM*,-20%,9.2µM*
CCOc1ccc(NS(=O)(=O)c2ccc3c(c2)NC(=O)CCS3)cc1,12µM*,.,.,?,.,.
CC(C)NC(=O)c1ccc(COc2ccc(C(C)(C)C)cc2)o1,13µM*,?,-14,?,-23%,-35%
CC(C)c1cnc2c(c1SCc1cccc(F)c1)c(=O)n(C)c(=O)n2C,23µM*,.,.,16µM*,.,.
CC(C)(C)c1ccc(C(=O)NCCc2csc3nc(-c4ccccc4F)nn23)cc1,?,.,.,21µM*,.,.
COC(=O)C1=CN(c2ccc(OC)cc2OC)C(N)=C(C#N)C1c1cccc([N+](=O)[O-])c1 (configuration not stated),0.33µM*,?,116,0.37µM*,?,.
CCC1CCCCN1CCCNC(=O)CN1C(=O)COc2ccccc21 (configuration not stated),22%,-1%,-17,5%,16%,8%
CCCCCCn1c(-c2cccs2)n[nH]c1=S,-22%,-7%,-6,1%,-7%,-5%
O=c1c2sc3ccccc3c2n(Cc2ccccc2)c(=O)n1CCc1ccccc1,-1%,.,.,12%,.,.
CN(CC(=O)Nc1ccc(F)c(F)c1F)C(=O)CN1C(=O)C2CCCCC2C1=O (configuration not stated),-27%,2%,30,8%,5%,15%
CC1(C)CC(=O)C=C(c2ccccc2-c2ccc3cc[nH]c3c2)C1=O,?,13%,5,-14%,1%,.
O=C(O)c1cccc(Nc2ncnc3ccc(Br)cc23)c1,?,11%,27,-21%,1%,?
SMILES,DT40 TDP1 no CPT,HT1080-NT tox,IL-1B inflam inh,TDP1 cell CPT,HT1080 IDH1KD tx,ELG1 repair inh
O=C(CSc1ccc2nnc(-c3ccc(Cl)cc3)n2n1)N1CCc2ccccc21,-28%,2%,16,-3%,0%,27%
Fc1cccc(Nc2nc3ccccc3n3nnnc23)c1,?,-4%,46,?,-2%,?
CCn1c(-c2cccc(OC)c2)nc2cc(NC(C)=O)cc(C(=O)N(C)CC3COCCO3)c21 (configuration not stated),-17%,.,.,2%,.,.
Cc1ccc(/C=C2\SC(N3CCN(C(c4ccccc4)c4ccccc4)CC3)=NC2=O)o1,12µM*,-4%,?,15µM*,-20%,?
CCn1cc(C2=NC(C(C)C)CO2)c2ccccc21 (configuration not stated),-25%,-2%,6,-20%,0%,28%
N#Cc1ccccc1NC(=O)Nc1ccc(Cl)cc1,-8%,6%,-12,4%,7%,?
Cc1ccccc1Nc1cc(C(=O)NC2CCC(C)CC2)c2ccccc2n1 (configuration not stated),12µM*,.,.,16µM*,.,.
COc1ccc(N(CC(=O)N2CCN(c3ccc(Cl)cc3)CC2)S(=O)(=O)c2c(C)noc2C)cc1,?,-15%,?,?,-11%,?
O=C(Nc1ccc(Cl)cc1)Nc1ccccc1Sc1ncc([N+](=O)[O-])s1,6.5µM*,?,28,6.5µM*,?,?
Cc1noc(C)c1NC(=O)Nc1ccc2c(c1)C(=O)N([C@H](C)CO)C[C@H](C)[C@@H](CN(C)S(=O)(=O)c1ccccc1)O2,-17%,13%,-18,3%,-3%,?
O=C1NC[C@@H](CCCCN2C[C@H](Cc3ccc(O)cc3)N(CCc3ccc(O)cc3)C(=O)C2=O)N(CC2CCCCC2)C1=O,?,21%,28,0%,15%,.
COc1ccc(NS(=O)(=O)c2ccc(NC(=O)N3CCCC3)cc2)cc1,-24%,.,.,-9%,.,.
COc1ccc2c(-c3ccccc3)cc(N3CCOCC3)nc2c1,?,-25%,-10,-29%,-16%,-18%
CCN(CC)C(=O)c1sc(NC(=O)c2ccoc2C)c(C(=O)OC)c1C,21µM*,-5%,?,?,-2%,?
COc1ccc(N(C(=O)c2cnccn2)C(C(=O)NCc2ccccc2)c2ccc(O)cc2)cc1 (configuration not stated),0%,7%,15,12%,18%,?
